Test results: PubChem BioAssay (NCI)
About 83,000 compounds went through this panel and 20% of them were active in at least one assay; those are over-represented in the sample as a whole.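 Testing used 96-well plates and a 48-hour single-concentration exposure. Example: -40 means 40% of the starting cells died.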 A number with no mark means an inactive call. Activity calls are given as the source filed them. How the source made its calls: active means growth percent below 10; inactive means the rest.

Experiments:
Test in all cases: NCI-60 one-dose screen, 48 h (100 = growth as untreated, 0 = no growth, -100 = all killed)
Conditions in all cases: 10 µM unless noted
HCT-15 colon = tested on: HCT-15 colon
HT29 colon = tested on: HT29 colon
SNB-75 CNS = tested on: SNB-75 CNS
SNB-19 CNS = tested on: SNB-19 CNS
U251 CNS = tested on: U251 CNS
PC-3 prostate = tested on: PC-3 prostate
SK-MEL-5 melanoma = tested on: SK-MEL-5 melanoma
UACC-62 melanoma = tested on: UACC-62 melanoma
LOX IMVI melanoma = tested on: LOX IMVI melanoma
SK-MEL-28 melanoma = tested on: SK-MEL-28 melanoma
SK-MEL-2 melanoma = tested on: SK-MEL-2 melanoma
EKVX NSCLC = tested on: EKVX NSCLC
SN12C renal = tested on: SN12C renal
UO-31 renal = tested on: UO-31 renal
TK-10 renal = tested on: TK-10 renal
ACHN renal = tested on: ACHN renal
CAKI-1 renal = tested on: CAKI-1 renal
A498 renal = tested on: A498 renal
CCRF-CEM leukemia = tested on: CCRF-CEM leukemia
MOLT-4 leukemia = tested on: MOLT-4 leukemia

Row | Compound | growth (HCT-15 colon) | growth (HT29 colon) | growth (SNB-75 CNS) | growth (SNB-19 CNS) | growth (U251 CNS) | growth (PC-3 prostate) | growth (SK-MEL-5 melanoma) | growth (UACC-62 melanoma) | growth (LOX IMVI melanoma) | growth (SK-MEL-28 melanoma) | growth (SK-MEL-2 melanoma) | growth (EKVX NSCLC) | growth (SN12C renal) | growth (UO-31 renal) | growth (TK-10 renal) | growth (ACHN renal) | growth (CAKI-1 renal) | growth (A498 renal) | growth (CCRF-CEM leukemia) | growth (MOLT-4 leukemia)
1 | O=C(c1ccc(O)cc1)C1[C@H](c2ccc(Cl)cc2)[C@@H](c2ccccc2)NC12C(=O)Nc1ccc(Br)cc12 (stereo not given in full) | -67% (active) | -68.1% (active) | -13% (active) | -2.97% (active) | -62% (active) | -16% (active) | -93.3% (active) | -40% (active) | -100% (active) | -5.57% (active) | -76.1% (active) | -5.33% (active) | -92.6% (active) | -25.7% (active) | 1.72% (active) | 0.788% (active) | 3.93% (active) | -15.5% (active) | -11.1% (active) | -34.2% (active)
2 | COc1cc(C2CC(c3cc(OC)c(OC)c(OC)c3)=Nc3c(N)nc(N)nc3N2)ccc1Oc1nc(Nc2ccc(F)cc2)nc(N(C)C)n1 (stereo not given) | 4.98% (active) | 7.02% (active) | 55.9% | 70.7% | 56.4% | 33.8% | 36% | 83.6% | 10.3% | 74% | 82.7% | 67.5% | 78.5% | 40.3% | 99.8% | 68.1% | 52.3% | 118% | 26.7% | 6.97% (active)
3 | CC(C)C[C@H](NC(=O)[C@@H]1CCCCCCCCCCC(=O)N[C@@H](CC(=O)N2CCC[C@@H]2C2CCCC2)C(=O)N1)B(O)O | -36.7% (active) | -18% (active) | -77% (active) | 6.18% (active) | -50.7% (active) | 8.18% (active) | -92% (active) | -86.8% (active) | -93.3% (active) | -5.72% (active) | -70.6% (active) | -39.2% (active) | -88.9% (active) | -66.8% (active) | 0.691% (active) | 3.27% (active) | 7.24% (active) | -87.2% (active) | 44% | -19.9% (active)
4 | COc1ccc(N=Nc2c(N)nn3c(-c4cc5ccccc5oc4=O)ccnc23)cc1 | 64.9% | 50.7% | 33.6% | 19.8% | 28.5% | 70.7% | 24% | 47.7% | 57.2% | 45.4% | 39.3% | 44.1% | 24.1% | 40.7% | 77.7% | 3.84% (active) | 53.8% | 138% | 96.3% | 104%
5 | O=C(c1ccc(O)cc1)C1[C@H](c2ccccc2Br)[C@@H](c2ccccc2)NC12C(=O)Nc1ccccc12 (stereo not given in full) | 34.7% | -7.42% (active) | 36.8% | 58.5% | 7.5% (active) | 18.2% | 28.1% | 31.9% | 5.24% (active) | 59.3% | -3.4% (active) | 28.3% | 30.2% | 28.9% | 49.9% | 25.9% | 23.6% | 52.1% | 21.3% | 3.1% (active)
6 | Nc1nnc(-c2cncc(Br)c2)c(-c2c[nH]c3ccc(Cl)cc23)n1 | 55.4% | 106% | 57.2% | 73.1% | 83.9% | 90.5% | 70.4% | 73.7% | 77.3% | 91.2% | 111% | 78.4% | 83.2% | 41.4% | 111% | 66.1% | 59.1% | 112% | 52.9% | 54.4%
7 | Nc1cc2ccccc2c(=O)n1NC(=O)c1ccc(Br)cc1 | 99.4% | 118% | 58.4% | 84.5% | 96.1% | 95.3% | 88.1% | 80.6% | 84.2% | 88% | 108% | 83.2% | 95.5% | 74.9% | 116% | 104% | 83.8% | 189% | 86.4% | 90.8%
8 | COc1ccc2c(c1)C(Sc1ccc(F)cc1)c1c(nc(N)c(C#N)c1N)O2 (stereo not given) | 80.6% | 94.3% | 66.5% | 79.7% | 82% | 55.1% | 91.2% | 74.1% | 60.9% | 112% | 97% | 87.1% | 78.5% | 39.8% | 103% | 86.6% | 84.9% | 101% | 1.67% (active) | 53.9%
9 | Clc1ccc(-c2nc3ccc(-c4nnc(SCc5ccccc5)o4)cc3[nH]2)cc1 | -28.9% (active) | 41.5% | 40.4% | 27% | -8.55% (active) | 25.1% | 20.9% | 37.7% | 4.07% (active) | 58.3% | 75.3% | -24.4% (active) | -57.9% (active) | 49.3% | 90.6% | 45% | 37.5% | 112% | 34.1% | 27.7%
10 | C=CCSc1nnc(-c2ccc(-c3nc4ccc(Cl)cc4[nH]3)cc2)o1 | 28% | 32.1% | 45.9% | 76.1% | 47.3% | 63.2% | 35.9% | 39.4% | 39.4% | 60% | 38.7% | 60.8% | 63.1% | 78.4% | 90.3% | 78.8% | 49.2% | 106% | 37.1% | 48.9%
11 | CC[C@]12C=CCN3CC[C@@]4(c5ccc(OC)cc5N(C)[C@H]4[C@@](O)(C(=O)OC)[C@@H]1OC(=O)CCC[P+](c1ccc(OC)cc1)(c1ccc(OC)cc1)c1ccc(OC)cc1)[C@@H]32 | -86.3% (active) | -84.3% (active) | -34% (active) | -96.7% (active) | -93.7% (active) | -78.8% (active) | -99.6% (active) | -97.1% (active) | -96.4% (active) | -96.3% (active) | -90.6% (active) | -85% (active) | -93.4% (active) | -56.8% (active) | -90.7% (active) | -95.8% (active) | -93.4% (active) | -83.2% (active) | -71.2% (active) | -36.7% (active)
12 | O=C(Cc1c(-c2cccc([N+](=O)[O-])c2)n(-c2ncnc3c2c(-c2ccccc2)c(-c2ccccc2)n3Cc2ccccc2)[nH]c1=O)c1ccc(Cl)c(Cl)c1 | 62.3% | 37% | 46.1% | 25.9% | 26.4% | 30.7% | -10.2% (active) | 14% | 15.7% | 46.3% | 1.5% (active) | 11.1% | 38.5% | 39.8% | 59% | 40.4% | 21.1% | 70.3% | 51.3% | 41.9%
13 | COc1cc2cc(C(=O)N3C[C@@H](CCl)c4c3cc(OC(=O)N(C)CCSSCCN3CCOCC3)c3ccccc43)[nH]c2c(OC)c1OC | -11.1% (active) | -10% (active) | -74.6% (active) | -99.6% (active) | -24.1% (active) | -12.2% (active) | -46.5% (active) | -80.3% (active) | -69.2% (active) | -60.7% (active) | -86.8% (active) | -40.1% (active) | -48.4% (active) | -28.2% (active) | -40% (active) | -18.9% (active) | -45.3% (active) | -15.9% (active) | -15.9% (active) | -18.2% (active)
14 | COc1ccc(NC(=O)CSc2nnc(-c3ccc(-c4nc5ccccc5[nH]4)cc3)o2)cc1 | 18.2% | 18% | 63.4% | -5.58% (active) | -68.2% (active) | 25.1% | 14% | 17.8% | -63.9% (active) | -72.3% (active) | 61.8% | 53.2% | 31% | 97.7% | 96.8% | 35.4% | 41.5% | 147% | 50.7% | 35.9%
15 | Cc1[nH]nc2ccc3nc(-c4cnn(CCO)c4)c4c(c3c12)CCCC4 | 23.3% | 31.3% | 31.9% | 74.4% | 57.2% | 40.4% | 31.7% | 34.8% | 25.1% | 75.6% | 21.1% | 27.2% | 32.3% | 21.5% | 21.1% | 21.4% | 4.55% (active) | -7.65% (active) | 28.7% | 34%
